Data published in PubChem BioAssay AID624263 (National Center for Advancing Translational Sciences (NCATS), 2012).
Hit rate of the full screen: of about 410,000 compounds, about 820 (0.2%) were called active. Inconclusive results (about 2%) are left out. Calls come from the whole dose curve; as a rule, active = well fitted activation curve with a large enough effect; inconclusive = small, poorly fitted or top-dose-only effect; inactive = flat fitted curve, though single readings scatter; cell line not stated here. This excerpt belongs to a sample that is enriched for actives.

assay: A Quantitative High throughput Screen to Identify Chemical Modulators of PINK1 Expression; conditions: PINK1 immunofluorescence, high-content cytometry, 24 h; series mostly up to 76.6 µM; activation (PINK1 increase): at the top concentration; note: nearly all actives have a fitted effect of over 65% in size; for activation (PINK1 increase): % of control where 0% means no effect
In short: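 Compound titrations (5 concentrations, 24 h) on a stable cell line; DMSO and CCCP controls. Endpoint: fixed-cell PINK1 immunofluorescence with mitochondrial, cell and nuclear markers, scanned by microplate cytometer.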
Potency is the fitted concentration of half-maximal effect.

Row | SMILES | activation (PINK1 increase) | Potency
1 | COc1ccccc1C(=O)N[C@@H]1c2ccccc2C2(CCN(Cc3nc(C(C)C)cs3)CC2)[C@H]1O | -1.21% (inactive) | –
2 | OC(CBr)C[n+]1cccc2cc(Br)ccc21 (stereo unspecified) | -0.654% (inactive) | –
3 | CN(C)c1ccc(/C=N\Nc2ccc([N+](=O)[O-])cc2[N+](=O)[O-])cc1Cl | 0.417% (inactive) | –
4 | Cc1ccc(NC(=O)CCC(=O)N2CCC(c3ccccc3)=N2)cc1S(=O)(=O)N1CCCCC1 | – | 11.2 µM (active)
5 | CCOc1ccc2c(c1)cc(CN(C(=O)CC)C1CCCCC1)c1nnnn12 | -2.48% (inactive) | –
6 | COc1ccc(Oc2ncc3nc(-c4ccc(F)cc4)c(=O)n(C)c3n2)cc1 | -0.15% (inactive) | –
7 | COc1cc(=O)n2c(c1C(=O)N(C)Cc1nccs1)CCN(Cc1ccc(Cl)cc1)CC2 | 1.54% (inactive) | –
8 | N#Cc1ccc(C(=O)Nc2nc(-c3cccs3)c(C(=O)C(F)(F)F)s2)cc1 | – | 6.31 µM (active)
9 | C=COC(=O)N1CCN(/[N+]([O-])=N/Oc2ccc([N+](=O)[O-])cc2[N+](=O)[O-])CC1 | 1.32% (inactive) | –
10 | CCC1(C2CCN(Cc3cccnc3)CC2)NC(=O)N(CC2COc3ccccc3O2)C1=O (stereo unspecified) | -0.0745% (inactive) | –
11 | O=C(CCCn1c(SCC(=O)c2ccc(F)cc2)nc2ccccc2c1=O)NCc1ccco1 | – | 15.8 µM (active)
12 | COc1ccccc1CNc1cc(-c2ccccc2CN(C)C)ncn1 | 0.0313% (inactive) | –
13 | COC(=O)c1sc(NC(=O)c2csc3c2CCCC3)nc1C | – | 10 µM (active)
14 | C[C@@H]1CN(Cc2ccc3c(c2)CN(Cc2ccc(Oc4ncccn4)cc2)CCO3)C[C@H](C)O1 | 0.0196% (inactive) | –
15 | COc1ccc2c(c1)CCc1cnc(-n3ncc(C(=O)NCCN4CCOCC4)c3C)nc1-2 | 1.37% (inactive) | –
16 | CCCCN(C)S(=O)(=O)c1ccc(C(=O)Nc2sc3c(c2C(N)=O)CC(C)(C)NC3(C)C)cc1 | -2.36% (inactive) | –
17 | CN(C)c1ccc(CN2CCOc3ccc(CN4CCC(O)(c5cccnc5)CC4)cc3C2)cc1 | -0.177% (inactive) | –
18 | CCOC(=O)N1CCC(N2CCOc3ccc(CN4CCC(O)(c5cccnc5)CC4)cc3C2)CC1 | 0.385% (inactive) | –
19 | COc1ccc2c(c1)NC(=O)C2CC(=O)N1CCOc2c(cc(-c3cnc4ccccc4c3)cc2OC)C1 (stereo unspecified) | 1.57% (inactive) | –
20 | COc1ccc(F)c(CN2CCC3(CCC(CNC(=O)c4ccn(C)n4)O3)CC2)c1 (stereo unspecified) | -0.704% (inactive) | –
21 | O=[N+]([O-])c1ccc(O)c(/C=N/Nc2ccccc2[N+](=O)[O-])c1 | – | 20 µM (active)
22 | CN(C)c1ccc(/C=C2\C=Cc3ccccc32)cc1Br | 2.66% (inactive) | –
23 | O=C1NC(CC(=O)N2CCC(n3c(C4CCC4)nc4cccnc43)CC2)c2ccccc21 (stereo unspecified) | -0.132% (inactive) | –
24 | Cc1ccc(C)c(NC(=O)C2CC(=O)N(C(C)C)C2)c1 (stereo unspecified) | 1.52% (inactive) | –

Row | SMILES | activation (PINK1 increase) | Potency
25 | COc1ccc(S(=O)(=O)N2CCC(C(=O)NCc3ccco3)CC2)cc1C | -0.254% (inactive) | –
26 | Cc1oc(-c2cccc(NC(=O)c3ccccc3)c2)nc1CNC(=O)c1cnc2ccccn2c1=O | 0.787% (inactive) | –
27 | COc1ccccc1-c1ccnc(-n2ncc(C(=O)NCCc3ccncc3)c2C)n1 | 1.69% (inactive) | –
28 | Cc1ccc(S(=O)(=O)NCCN2CCOCC2)cc1C | – | 14.1 µM (active)
29 | COc1ccccc1CNc1nc(-c2c(C)noc2C)nc2ccccc12 | 2.49% (inactive) | –
30 | CN1CCN(/[N+]([O-])=N/Oc2ccc([N+](=O)[O-])cc2[N+](=O)[O-])CC1 | -0.224% (inactive) | –
31 | CN(c1ccc2nc3ccccc3c(=O)n2n1)C1CCCCC1 | 0.372% (inactive) | –
32 | CN(C)C(=O)[C@@H]1C[C@@H](Sc2nc3ccccc3[nH]2)CN1Cc1ccc(Cl)cc1 | -0.905% (inactive) | –
33 | Oc1c(Br)cccc1/C=N/Nc1c(F)c(F)c(F)c(F)c1F | – | 39.8 µM (active)
34 | CC(=O)Nc1ccccc1-c1nc(CNC(=O)c2ccc(Cl)cc2)c(C)o1 | 0.266% (inactive) | –
35 | Cc1ccnc(SCC(=O)Nc2cccc(S(=O)(=O)N3CCOCC3)c2)n1 | 1.18% (inactive) | –
36 | O=C1COc2ccc(-c3csc(-c4ccc(Cl)cc4)n3)cc2N1 | 5.95% (inactive) | –
37 | C(=Nc1ccc(/C=C/c2ccnc3ccccc23)cc1)Nc1ccc(/C=C/c2ccnc3ccccc23)cc1 | -0.124% (inactive) | –
38 | COc1ccc2oc(=O)c(-c3cn4c(n3)sc3cc(OC)ccc34)cc2c1 | 2.47% (inactive) | –
39 | CCOC(=O)c1c(NC(=O)c2ccc(S(=O)(=O)N(CC)CC)cc2)sc2c1CCCCC2 | -1.12% (inactive) | –
40 | COc1ccc(CCNc2ncnc3sc(C(=O)N4CCCC4)c(C)c23)cc1OC | -0.358% (inactive) | –
41 | O=S(=O)(NCCCN1CCOCC1)c1ccc(F)c(Cl)c1 | 4.27% (inactive) | –
42 | O=C(c1cccnc1)N1CCN(S(=O)(=O)c2cccs2)CC1 | 0.0275% (inactive) | –
43 | CC(=O)c1ccc(NC(=O)CSc2nnc(NC(=O)Nc3ccccc3)s2)cc1 | -0.057% (inactive) | –
44 | COCCn1c(=O)c(-c2ccc(OC)cc2)nc2cnc(Oc3cccc(Cl)c3)nc21 | 1.63% (inactive) | –
45 | COc1ccc(Cl)cc1-c1cc(C(=O)Nc2cc(OC)c(OC)c(OC)c2)[nH]n1 | -1.2% (inactive) | –
46 | COc1cc(-c2cccnc2)cc2c1OCCN(C(=O)Cc1csc(C)n1)C2 | 0.58% (inactive) | –
47 | Cn1c(SCC(=O)Nc2cccc(O)c2)nnc1-c1ccc(S(=O)(=O)N2CCOCC2)cc1 | – | 14.1 µM (active)
48 | O=C(CNS(=O)(=O)c1cccc(C(F)(F)F)c1)Nc1ccccc1F | – | 10 µM (active)

Row | SMILES | activation (PINK1 increase) | Potency
49 | O=C(CSc1nc2ccccc2c(=O)n1CCCO)NC1CC1 | 0.89% (inactive) | –
50 | CC(=O)c1cccc(NC(=O)CSc2nc3c(c(=O)[nH]2)CCC3)c1 | 1.26% (inactive) | –
51 | COc1ccccc1CNC(=O)C1CCN(S(=O)(=O)c2ccc3c(c2)OCCO3)CC1 | 1.24% (inactive) | –
52 | Cc1ncc2c(c1CNS(=O)(=O)N(C)C)CCN(C(=O)c1ccccc1F)C2 | -0.0214% (inactive) | –
53 | O=C(CN1Cc2ccccc2OC(c2ccccc2)C1)N1CCCCC1c1cccnc1 (stereo unspecified) | 0.558% (inactive) | –
54 | O=C(NN=Cc1ccccc1O)NN=Cc1ccccc1O | – | 0.891 µM (active)
55 | COc1ccc(C(=O)N2CCC3(CC2)CCN(c2ccccn2)CC3)cc1 | -0.552% (inactive) | –
56 | C=CCN(CC=C)S(=O)(=O)c1ccc(C(=O)Nc2sc3c(c2C(N)=O)CCCCC3)cc1 | – | 10 µM (active)
57 | C=C[C@](C)(O)CCC1C(=C)CCC2[C@@](C)(CO)CCC[C@@]12C (stereo partly specified) | 6.03% (inactive) | –
58 | COCC(=O)Nc1cc(C(=O)N2CCCC(c3ccccc3)CC2)c2c(c1)nc(-c1ccncc1)n2C (stereo unspecified) | -0.433% (inactive) | –
59 | CS(=O)(=O)c1ccccc1C(=O)Nc1ccc2sccc2c1 | 1.33% (inactive) | –
60 | CC(=O)c1ccc(F)c(-c2cc(C)cc3c2OC(CNC(=O)Cc2c[nH]c4ccccc24)C3)c1 (stereo unspecified) | -0.04% (inactive) | –
61 | CN(C)c1ccc(/C=C/c2sc3ccccc3[n+]2C)cc1 | – | 44.7 µM (active)
62 | O=[N+]([O-])c1ccccc1N/N=C1\CCc2ccccc21 | 1.04% (inactive) | –
63 | O=C(CSc1nc2cc3c(cc2c(=O)n1CCC1=CCCCC1)OCO3)NCc1ccco1 | 11.5% (inactive) | –
64 | CCOc1ccc2nc(N3CCCN(CCCn4cccn4)CC3)nc(C)c2c1 | -0.633% (inactive) | –
65 | O=C1CCN(Cc2ccc(-c3ccccc3)cc2)CCN1Cc1ccccn1 | 0.935% (inactive) | –
66 | CCOc1ccc(S(=O)(=O)N2CCN(C(=S)NCC3CCCO3)CC2)cc1 (stereo unspecified) | 1.31% (inactive) | –
67 | Cc1ccc2c(C)nc(N3CCCC(C(=O)NC(C)(C)CO)C3)nc2c1 (stereo unspecified) | -0.708% (inactive) | –
68 | COC(=O)[C@@H]1C[C@H](NC(=O)c2ccccc2C(F)(F)F)CN1Cc1cccc(O)c1 | 0.0682% (inactive) | –
69 | CC(C)N1C[C@@H](NCc2ccccc2O)C[C@H]1C(=O)N1CCN(c2cccc(C(F)(F)F)c2)CC1 | -0.16% (inactive) | –
70 | CC(C)Oc1cc(F)ccc1-c1cc(C(=O)Nc2ccc(F)cc2)[nH]n1 | 1.71% (inactive) | –
71 | CCCCOc1ccc(C(=O)NO)cc1 | 1.55% (inactive) | –
72 | CCCCn1c(SCC(=O)N2CCOCC2)nc2c1c(=O)n(C)c(=O)n2C | 2.85% (inactive) | –

Row | SMILES | activation (PINK1 increase) | Potency
73 | O=C(Nc1ccc([N+](=O)[O-])cc1)c1cnn2c1NC(=C1CC1)C=C2C(F)F | -0.0813% (inactive) | –
74 | COc1ccc(/C=C/c2ccccn2)cc1OC | 1.64% (inactive) | –
75 | O=C(Nc1ccccc1C(F)(F)F)c1nc(S(=O)(=O)Cc2ccccc2F)ncc1Cl | 3.33% (inactive) | –
76 | Cc1ccc(-c2ccc(C(=O)N3CCc4nnc(CNC(=O)c5ccccc5)n4CC3)cc2)cc1 | 0.715% (inactive) | –
77 | CC(C)c1cc(C(=O)N2CCOc3ccc(CN4CCC(Oc5cccnc5)CC4)cc3C2)n[nH]1 | 0.462% (inactive) | –
78 | COc1ccc2cc(-c3nc(Cl)c4c5c(sc4n3)CC(C)CC5)c(=O)oc2c1 (stereo unspecified) | – | 15.8 µM (active)
79 | O=C(NCc1cc(C(F)(F)F)cc(C(F)(F)F)c1)C1CC(c2cccc(F)c2)=NO1 (stereo unspecified) | 9.67% (inactive) | –
80 | CCC1CN(CCNC(=O)c2cccc(C)n2)Cc2cc(OC)ccc2O1 (stereo unspecified) | 0.509% (inactive) | –
81 | COc1ccc(CN(C)CCn2cc(C(=O)N3CCSCC3)nn2)cc1C | -0.0428% (inactive) | –
82 | O=C(c1cccc(Cn2cccn2)c1)N1CCOc2c(cc(-c3csc4ccccc34)cc2OC2CCOC2)C1 (stereo unspecified) | 0.191% (inactive) | –
83 | CCc1nc2cc(C(=O)NCC3CCS(=O)(=O)C3)cc(NC(=O)c3ccccc3OC)c2n1C (stereo unspecified) | 0.746% (inactive) | –
84 | Cc1cccc(CNC(=O)c2cnn(-c3nccc(-c4ccccc4F)n3)c2C2CC2)n1 | -0.292% (inactive) | –
85 | Cn1nccc1C(=O)NCC1CCC2(CCN(Cc3c(O)ccc4ccccc34)CC2)O1 (stereo unspecified) | -0.145% (inactive) | –
86 | O=C(NCCCNc1ccc([N+](=O)[O-])cc1Cl)c1ccccc1F | -0.842% (inactive) | –
87 | O=C(Nc1ccc2ccccc2c1)Nc1ccc2snnc2c1 | – | 44.7 µM (active)
88 | C(=Nc1ccc(/C=C/c2ccnc3ccccc23)cc1)c1cc2c3c(c1)CCCN3CCC2 | -0.851% (inactive) | –
89 | COc1ccccc1C1CN(Cc2ccccc2O)Cc2ccccc2O1 (stereo unspecified) | 0.0982% (inactive) | –
90 | c1ccc(CN2CCN(Cc3ccc4c(c3)CN(Cc3c[nH]c5ccccc35)CCO4)CC2)nc1 | -1.03% (inactive) | –
91 | COc1ccc(CN2CCOc3c(cc(-c4ncc(C(F)(F)F)cc4Cl)cc3OCC3CCCO3)C2)c(O)c1 (stereo unspecified) | 0.559% (inactive) | –
92 | COc1ccc(C)cc1N1C(=O)[C@@H]2C[C@H]1CN2Cc1cccc(OC)c1O | 0.987% (inactive) | –
93 | Cc1c(S(=O)(=O)O)oc2c1C(=O)C(=O)c1c-2ccc2c1CCCC2(C)C | -0.627% (inactive) | –
94 | Nc1ccc(/C=C/c2ccnc3ccccc23)c([N+](=O)[O-])c1 | 13.3% (inactive) | –
95 | FC(F)(F)c1cccc(-c2cn[nH]c2C2CCCN(Cc3cccn3-c3ccccn3)C2)c1 (stereo unspecified) | 1.02% (inactive) | –
96 | Cc1cnc(C)c(-c2cc(F)c3c(c2)CC(CNC(=O)c2cccc(Cn4cccn4)c2)O3)n1 (stereo unspecified) | 0.0853% (inactive) | –
